# ELG1 genotoxic = qHTS screen for small molecules that induce genotoxicity in human embryonic kidney (HEK293T) cells expressing luciferase-tagged ELG1. AID 504466, 2011. Potency, µM (series often up to 46 µM), for the others: at the top dose activity change, positive = activation, actives largely listed as activators. HEK293T ELG1-luciferase reporter, luminescence, 16 h. 1.3% of 330,000 active; also: % of control where 0% means no effect; nearly all actives have a fitted effect of over 60% in size
#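 Reporter readout depends on ELG1 protein level, which increases with genetic stress. After 16 hr compound exposure at 37 °C, luciferase activity was quantified using ONE-Glo.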
# NPC1 prom act = qHTS Assay for NPC1 Promoter Activators | Huh7 NPC1 promoter luciferase reporter, 24 h | Potency, µM (titrated, usually from 9.22 µM), for the others: at the highest dose activation, hits mostly activators | 2.4% of 320,000 active | AID 485313, 2010; also: % of control where 0% means no effect; nearly all actives have a fitted effect of over 60% in size
#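 Stably transfected Huh7 (NPC1 promoter→luciferase), 1500 cells/well in Opti-MEM + 10% FBS, 2 h settle, then compound 24 h at 37 °C. Luminescence after 10 min with Amplite reagent.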
# FLuc modulator = qHTS profiling assay for firefly luciferase inhibitor/activator using purifed enzyme and Km concentrations of substrates (counterscreen for miR-21 project); Luciferin 4-monooxygenase (Photinus pyralis), P08659; purified FLuc, Km substrates, luminescence inhibition; Potency, µM (titrated, usually from 57.5 µM), without a hit: at the highest dose activity change, negative = inhibition, actives largely listed as inhibitors; 6.9% of 360,000 active; AID 588342, 2011;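 also: plate controls were vehicle for no effect and reference inhibitor for full effect; nearly all actives have a fitted effect of over 55% in size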
# Target sequence (P08659 whole entry, looked up): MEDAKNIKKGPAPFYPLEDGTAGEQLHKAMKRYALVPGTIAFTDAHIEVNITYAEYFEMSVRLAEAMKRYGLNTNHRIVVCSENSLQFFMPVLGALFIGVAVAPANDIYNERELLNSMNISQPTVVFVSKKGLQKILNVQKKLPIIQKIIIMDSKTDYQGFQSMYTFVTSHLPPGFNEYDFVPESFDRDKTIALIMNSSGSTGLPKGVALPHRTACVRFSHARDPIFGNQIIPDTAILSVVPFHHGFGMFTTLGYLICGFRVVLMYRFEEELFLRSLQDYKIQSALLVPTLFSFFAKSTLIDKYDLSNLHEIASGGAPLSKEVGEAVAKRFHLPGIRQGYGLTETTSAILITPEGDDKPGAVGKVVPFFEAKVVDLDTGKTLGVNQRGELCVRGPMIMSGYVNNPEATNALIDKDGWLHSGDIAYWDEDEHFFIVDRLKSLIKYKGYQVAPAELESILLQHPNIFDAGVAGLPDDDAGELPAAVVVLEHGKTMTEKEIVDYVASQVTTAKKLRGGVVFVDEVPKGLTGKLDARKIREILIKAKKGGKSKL
#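 Biochemical qHTS of compounds, final roughly 60 µM downward over six points, against 10 nM purified firefly luciferase using Km concentrations of substrates (10 uM D-luciferin, 10 uM ATP) in Tris acetate pH 7.5 buffer; luminescence output.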
# Luc counter = Counterscreen for Luciferase (Kinase-Glo TM) Inhibition; Kinase-Glo luciferase, ATP luminescence, 8 min; Potency, µM (doses to about 38.3 µM), without a hit: at the highest dose activity change, negative = inhibition, hits mostly inhibitors; 0.28% of 200,000 active; AID 1379, 2008; also: % is scaled to controls: 0 for no effect and ±100 for the full control effect; nearly all actives have a fitted effect of over 60% in size
#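 Recombinant Kinase-Glo luciferase, 10 uM ATP (linear range), luciferin; imidazole pH 7.2 / KCl / MgCl2 / Tween / BSA buffer; 8 min RT; luminescence.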
# SMN2 splice up = qHTS Assay for Enhancers of SMN2 Splice Variant Expression. Potency, µM (titrated, usually from 46.1 µM), without a hit: at the highest dose activity change, positive = activation, most hits filed as activators. 2.8% of 210,000 active. HEK293 SMN2-luciferase splicing reporter, luminescence, 30-36 h; also: % of control where 0% means no effect; nearly all actives have a fitted effect of over 55% in size
#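 HEK293 cells carry an SMN2 minigene-luciferase reporter in which exon 7 inclusion puts luciferase in frame. Cells were seeded at 2000 cells/well, attached for 10-12 hours, then exposed to compounds for 30-36 hours at 37C before ONE-Glo luminescence.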
# Rab9 promoter act = qHTS Assay for Rab9 Promoter Activators | 2.8% of 320,000 active | Huh7 Rab9 promoter-luciferase reporter, luminescence, 24 h | Potency, µM (top dose mostly 9.22 µM), without a hit: top-dose activation, negative = inhibition, most hits filed as activators; also: % of control where 0% means no effect; nearly all actives have a fitted effect of over 60% in size
#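 Measured in stably transfected Huh7 cells bearing a Rab9 promoter–luciferase construct: 24 h compound treatment at 37 °C, followed by luminescence detection.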
# An asterisk follows results filed as active; ? = inconclusive; . = not tested or not shown; [ ] = dose if it differs, or a comment. The list is not random: actives were taken first. Their share in the collection is about 7.5%. Calls follow the shape of the dose curve; as a rule, active = well fitted curve in the direction sought with a large enough effect; inconclusive = small, poorly fitted or top-dose-only effect, or another doubt; inactive = no such curve, though single readings can be large; an effect the other way counts as inactive or inconclusive. Potency is read from the fitted curve at half-maximal effect.
SMILES,ELG1 genotoxic,NPC1 prom act,FLuc modulator,Luc counter,SMN2 splice up,Rab9 promoter act
Cc1cccn2cc(-c3ccc(Cl)cc3)nc12,2.1µM*,?,0.38µM*,.,.,1.3µM*
CCC(=O)Nc1cc2nn(-c3ccc(C)cc3)nc2cc1C,?,?,0.11µM*,-2%,-56%,?
C(=N\Nc1nc(N2CCCC2)nc(N2CCCC2)n1)/c1cccnc1,-12%,-5%,4%,1%,-23%,-6%
COc1cc(C(=O)NCCc2sc(-c3cccc(F)c3)nc2C)cc(OC)c1OC,.,.,-3%,.,.,.
Nc1ccc2nc(SCc3ccc([N+](=O)[O-])cc3)sc2c1,0%,-7%,21µM*,-2%,-25%,3%
Cc1ccc(-c2nc(CCNC(=O)C(=O)Nc3c(C)cccc3C)cs2)cc1,.,.,1%,.,.,.
O=C(CSc1n[nH]c(=O)n1C1CC1)c1ccc2c(c1)OCCO2,15%,?,13µM*,.,.,?
CCN(CC)S(=O)(=O)c1cc(NC(=O)c2ccc(-n3cncn3)c([N+](=O)[O-])c2)ccc1C,-20%,-1%,-2%,.,.,-3%
Nc1c(-c2ccccc2)cnn1-c1cccc([N+](=O)[O-])c1,?,?,15µM*,-3%,19%,?
COc1ccc(Cl)c2sc(N3CCN(C(C)=O)CC3)nc12,0%,12%,2%,.,.,-1%
O=C1/C(=C\c2ccc(O)c(O)c2)N=C2CCCCCN12,?,-6%,19µM*,.,.,-2%
CC(=O)N1CCc2cc(CNC(=O)Cc3ccc(F)cc3)ccc21,.,.,-18%,.,.,.
CCOc1cc(N2CCOCC2)c(OCC)cc1NC(=O)COC(=O)c1ccc([N+](=O)[O-])o1,0%,.,.,.,.,.
CCOC(=O)c1ccc(NC(=O)Cn2c(=O)cc(C)c3c(C)nn(-c4ccc(CC)cc4)c32)cc1,.,.,-3%,.,.,.
COCCCn1c(C)cc(C(=O)COC(=O)C23CC4CC(CC(O)(C4)C2)C3)c1C,?,?,?,.,.,0.63µM*
COc1ccccc1CNC(=O)c1cc2c(=O)oc3ccc(C)cc3c2s1,.,.,-1%,.,-4%,.
COc1ncnc2c1cnn2-c1ccccc1,.,.,?,-6%,5%,.
Cc1ccc(C(=O)c2sc(Nc3ccccc3)c(S(=O)(=O)c3ccccc3)c2N)c(C)c1,.,.,2%,.,.,.
CCCCCOc1ccc(CN2CCOCC2)cc1Cl,14µM*,3.2µM*,6.7µM*,-3%,?,3.5µM*
CC(=O)Oc1oc(-c2ccccc2)nc1C=Nc1ccc(N(C)C)cc1,-6%,0%,2%,.,.,0%
Cc1sc2c(c1C)C(=O)NC(c1ccccc1F)N2 (stereo unspecified),?,27%,17µM*,.,.,?
COc1ccc(-c2cc(C(F)(F)F)n3ncc(C(=O)N4CCCCC4c4cccnc4)c3n2)cc1 (stereo unspecified),-7%,1%,-5%,1%,-5%,13%
NS(=O)(=O)c1ccc(NC(=O)c2ccc(CNS(=O)(=O)c3cc(C(F)(F)F)ccc3Cl)cc2)cc1,-1%,-4%,3%,.,.,-4%
Fc1ccccc1SCc1nnc(-c2ccccc2Br)o1,2.9µM*,0.71µM*,0.95µM*,-8%,2.8µM*,0.35µM*
CCc1nnc(NC(=O)CSc2ccc(-c3cccs3)nn2)s1,-14%,0%,11µM*,2%,-5%,2%
SMILES,ELG1 genotoxic,NPC1 prom act,FLuc modulator,Luc counter,SMN2 splice up,Rab9 promoter act
Cc1ccc2c(C)c(C(=O)N3CCN(Cc4ccc5c(c4)OCO5)CC3)oc2c1C,17%,?,24µM*,.,.,?
CCOc1ccccc1NC(=O)c1nnn(-c2ccc3c(c2)OCCO3)c1N,-2%,-4%,17µM*,.,.,?
COc1ccc(-c2nsc(SCC(=O)Nc3cc(C)on3)n2)cc1,?,1%,2%,1%,-4%,12%
CC(C)(C)c1ccc(-c2nc3[nH]c(=O)cc(NC(=O)c4ccco4)n3n2)cc1,?,4µM*,0.43µM*,.,.,1.1µM*
CC(C)c1cc(C(=O)N/N=C/c2ccoc2)cs1,?,?,12µM*,.,.,?
CN(C)c1ccc(-c2nnc(SCC3CCCO3)n2C)cc1 (stereo unspecified),?,?,?,1%,.,3.2µM*
O=C(Nc1ccccc1)N1CCCC2CCCCC21 (stereo unspecified),21µM*,?,15µM*,-5%,11µM*,3.2µM*
CCCCOC(=O)c1ccc(NC(=O)c2ocnc2C)cc1,5%,19%,17µM*,-5%,-8%,21%
Cn1c(Cl)c(/C=N/OC(=O)c2ccccc2Cl)c2ccccc21,-2%,2%,6.7µM*,3%,-1%,-1%
O=C(Nc1nnc(SCC(=O)N2CCCCC2)s1)c1cccs1,2%,2%,19µM*,-1%,?,17%
Oc1ccccc1-c1nc(/C=C/c2ccccc2Cl)nn1-c1ccccc1,.,.,6µM*,.,2%,.
Cc1cc(/C=N/NC(=O)c2ccncc2)c(C)n1-c1ccccc1,?,23%,1.9µM*,-1%,?,?
Cc1ccc(/C=N/NC(=O)c2c[nH]c3ccccc23)s1,14%,1.6µM*,7.6µM*,-1%,13µM*,0.56µM*
COC(=O)Cn1nnc2c(cnn2-c2ccccc2)c1=O,8%,-2%,-7%,-3%,.,19%
O=C(CSc1ccccc1)Nc1ccc2c(c1)OCO2,?,?,17µM*,.,.,?
COc1ccc(/C=C/c2nc3ccccc3c(=O)o2)cc1,0.82µM*,?,0.6µM*,.,.,0.089µM*
COc1ccccc1NC(=O)CN1C(=O)C2(SCC(=O)N2c2ccc(C)c(C)c2)c2ccccc21 (stereo unspecified),.,.,4%,.,.,.
O=C1/C(=C/c2cccnc2)N=C2CCCCCN12,0%,1%,-8%,-3%,4%,-1%
O=C1C(Cl)=C(N2CCOCC2)C(=O)N1CCc1ccccc1,?,13%,19µM*,-2%,13µM*,?
CCCCOC(=O)Nc1ccc(N2CCOCC2)cc1,?,?,15µM*,-1%,11µM*,3.2µM*
COc1ccc(N/N=C(\C#N)C(=N)N2CCCCC2)cc1,?,2µM*,4.8µM*,.,.,2.5µM*
O=C(Nc1ccc(Cl)cc1)Nc1ccccn1,?,2.8µM*,5.4µM*,.,.,2.2µM*
O=C(/C=C/c1ccccc1)Nc1nc(-c2cccs2)ns1,.,.,0%,.,.,.
Cc1c(C(=O)/C=C/c2cccs2)oc2ccc(F)cc12,?,4µM*,0.67µM*,-3%,-14%,4µM*
O=[N+]([O-])c1ccccc1OCc1nc(-c2cccs2)no1,?,2.5µM*,6.7µM*,-1%,13µM*,2.5µM*
COc1cc2cc3c4c(cc(OC)c(OC)c4c2cc1OC)CCN3C,.,.,.,1%,.,.

# Compound activity from PubChem.
